Screens: PubChem, National Center for Advancing Translational Sciences (NCATS)
The list is not random: actives were taken first. Their share in the collection is about 5.8%.
SW480 rereplic: A quantitative high throughput screen for small molecules that induce DNA re-replication in SW480 colon adenocarcinoma cells | SW480 DNA re-replication, Hoechst DNA content imaging, 48 h | Potency, µM (highest dose often 46.1 µM), usual class: activators | hit rate 1.8% among 340,000; further: nearly all actives have a fitted effect of over 55% in size
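Image-based DNA-content assay: after two days of treatment, nuclei were labelled with the DNA dye Hoechst and imaged, and hits were compounds raising the count of nuclei showing high fluorescence intensity.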
KB-3-1 cytotox: qHTS assay for MDR1-selective chemotherapeutics: Primary screen using the parental adenocarcinoma cell KB-3-1. KB-3-1 viability, CellTiter-Glo ATP luminescence, 72 h. Potency, µM (top dose mostly 46.1 µM), most hits filed as cytotoxic. AID 1347075, 2019. hit rate 1.4% among 400,000; further: nearly all actives have a fitted effect of over 60% in size
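Here the drug-naive KB-3-1 line serves as comparator for MDR sub-line selectivity; cells received compound titrations, 72 h at 37 °C, then CellTiter-Glo readout.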
KB-V1 cytotox: qHTS assay for MDR1-selective chemotherapeutics: Primary screen using the drug-selected MDR subline cells KB-V1 | KB-V1 MDR cells viability, CellTiter-Glo, 72 h | Potency, µM (highest dose often 46.1 µM), actives largely listed as cytotoxic | hit rate 3.4% among 400,000 | AID 1347076, 2019; further: nearly all actives have a fitted effect of over 60% in size
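Readout: CellTiter-Glo luminescence, 10 min after addition. Cells: KB-V1 MDR subline, 72 h at 37 degrees C with compound. Analysis: corrected, normalized data fitted to concentration-effect curves.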
MCF10A rerep: A quantitative high throughput screen for small molecules that induce DNA re-replication in MCF 10a normal breast cells | MCF 10A DNA re-replication, Hoechst nuclear intensity, 48 h | Potency, µM (titrated, usually from 46.1 µM), most hits filed as activators | hit rate 2.9% among 350,000 | AID 624296, 2012; further: nearly all actives have a fitted effect of over 50% in size
PINK1 expr mod: A Quantitative High throughput Screen to Identify Chemical Modulators of PINK1 Expression; Potency, µM (top dose mostly 76.6 µM), actives largely listed as activators; hit rate 0.2% among 410,000; PINK1 immunofluorescence, high-content cytometry, 24 h; active means well fitted activation curve with a large enough effect; inconclusive means small, poorly fitted or top-dose-only effect; cell line not stated here; further: nearly all actives have a fitted effect of over 65% in size
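Fluorescence from anti-PINK1 antibody, together with nuclear and cell stains, was scanned on a laser-scanning cytometer. Before staining, stable-line cells were incubated 24 hours with compounds at 5 concentrations; primary antibody 12 h at 10 degrees C.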
ALOX12 inh: Primary qHTS assay for inhibitors of human arachidonate 12S-lipoxygenase (ALOX12): Round 2; Polyunsaturated fatty acid lipoxygenase ALOX12 (Homo sapiens), P18054; purified 12hLO, xylenol orange hydroperoxide absorbance; Potency, µM (top dose mostly 108 µM), hits mostly inhibitors; hit rate 1.1% among 580,000
Target sequence (P18054 whole entry, looked up): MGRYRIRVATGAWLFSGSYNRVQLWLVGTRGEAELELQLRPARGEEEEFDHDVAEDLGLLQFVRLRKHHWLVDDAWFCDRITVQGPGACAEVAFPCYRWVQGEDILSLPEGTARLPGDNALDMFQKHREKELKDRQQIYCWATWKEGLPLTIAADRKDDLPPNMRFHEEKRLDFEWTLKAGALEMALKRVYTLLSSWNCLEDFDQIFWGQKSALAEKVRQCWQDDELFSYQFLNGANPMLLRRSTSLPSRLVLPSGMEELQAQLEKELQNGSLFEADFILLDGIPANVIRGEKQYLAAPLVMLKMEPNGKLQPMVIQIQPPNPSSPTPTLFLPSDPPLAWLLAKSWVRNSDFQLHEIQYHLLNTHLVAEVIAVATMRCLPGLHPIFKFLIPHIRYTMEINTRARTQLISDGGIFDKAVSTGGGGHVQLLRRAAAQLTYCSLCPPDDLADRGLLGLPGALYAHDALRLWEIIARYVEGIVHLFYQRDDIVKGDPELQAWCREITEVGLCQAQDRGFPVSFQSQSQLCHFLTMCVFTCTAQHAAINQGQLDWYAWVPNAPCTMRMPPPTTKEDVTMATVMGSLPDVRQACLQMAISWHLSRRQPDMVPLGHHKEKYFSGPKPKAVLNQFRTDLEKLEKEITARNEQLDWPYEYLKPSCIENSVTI
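Purified human 12hLO at 150 nM in 25 mM Hepes, 0.01% Triton X-100, pH 7.0, preincubated 15 min at room temperature with compound. Reaction started with 40 uM arachidonic acid, 30 min at room temperature. Hydroperoxide measured by Fe-xylenol orange, 573/405 nm absorbance ratio.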
A number is an active result. Unless noted, the call rests on the fitted dose curve; in most records, active means well fitted curve in the direction sought with a large enough effect; inconclusive means small, poorly fitted or top-dose-only effect, or another doubt; inactive means no such curve, though single readings can be large; an effect the other way counts as inactive or inconclusive.

Results for Cn1c(/C=C/c2ccc(Cl)cc2)c([N+](=O)[O-])c(=O)n(C)c1=O ?
SW480 rereplic: inactive; KB-3-1 cytotox: inconclusive; KB-V1 cytotox: inactive; MCF10A rerep: 7.3µM; PINK1 expr mod: inactive; ALOX12 inh: inactive

Results for Cc1nc2ccccn2c1C(=O)/C=C/c1cccc([N+](=O)[O-])c1 ?
SW480 rereplic: 4.1µM; KB-3-1 cytotox: 2.6µM; KB-V1 cytotox: inconclusive; MCF10A rerep: inconclusive; PINK1 expr mod: inactive; ALOX12 inh: inactive

How did CCOC(=O)c1cc(NCc2ccccc2)ccc1N1CCOCC1 do in these assays?
ALOX12 inh: inactive

What do the screens show for `CC1(C)CC(=O)C(C=Nc2ccc(O)cc2)=C(O)C1`?
SW480 rereplic: inactive; KB-3-1 cytotox: inactive; KB-V1 cytotox: inactive; MCF10A rerep: inactive; PINK1 expr mod: inactive; ALOX12 inh: inactive

How did CNc1ccc(Br)cc(C(=O)/C=C/c2ccc(OC)cc2)c1=O do in these assays?
SW480 rereplic: inactive; KB-3-1 cytotox: inconclusive; KB-V1 cytotox: inconclusive; MCF10A rerep: inconclusive; PINK1 expr mod: inactive; ALOX12 inh: 32µM

Results for CCOc1ccc(C)cc1S(=O)(=O)n1cnc2ccccc21 ?
SW480 rereplic: inconclusive; KB-3-1 cytotox: 13µM; KB-V1 cytotox: inconclusive; MCF10A rerep: 23.1µM; PINK1 expr mod: inactive; ALOX12 inh: inactive

What do the screens show for `O=C1COc2ccc(-c3csc(NCC4CCCO4)n3)cc2N1` (centres undefined)?
SW480 rereplic: inactive; KB-3-1 cytotox: inactive; KB-V1 cytotox: inactive; MCF10A rerep: inactive; PINK1 expr mod: inactive; ALOX12 inh: 44.7µM

What do the screens show for `COC(=O)CCCNC(=O)C12CC3CC(CC(C3)C1)C2`?
ALOX12 inh: inactive

How did CCc1ccc2c(CN3CCC4(CC3)OCCO4)cc(=O)oc2c1 do in these assays?
ALOX12 inh: inactive

Results for O=C(OCc1c(F)cccc1Cl)c1ccccc1Nc1ccccc1 ?
ALOX12 inh: inactive

What do the screens show for `CC(=Nc1ccccc1)C1=C(O)C(Cc2cccc(F)c2)NC1=O` (centres undefined)?
KB-3-1 cytotox: inconclusive; KB-V1 cytotox: 1.2µM; PINK1 expr mod: inactive; ALOX12 inh: inconclusive

What do the screens show for `Cn1nc(-c2nncn2CC2CC2)c2c1CCN(C(=O)Cc1c[nH]c3ccccc13)C2`?
ALOX12 inh: inactive

What do the screens show for `Clc1cccc(Cl)c1Cn1cnc2c(N3CCCCCC3)ncnc21`?
SW480 rereplic: inconclusive; KB-3-1 cytotox: inactive; KB-V1 cytotox: 8.2µM; MCF10A rerep: inactive; ALOX12 inh: inactive

How did O=C(OCC(=O)N1CCc2ccccc21)c1ccccc1 do in these assays?
SW480 rereplic: inactive; KB-3-1 cytotox: inactive; KB-V1 cytotox: inactive; MCF10A rerep: inactive; PINK1 expr mod: inactive; ALOX12 inh: inactive

How did O=C(Nc1ccc(-c2nc3ccccc3o2)cc1)c1ccc(Cl)c([N+](=O)[O-])c1 do in these assays?
ALOX12 inh: inactive

What do the screens show for `COc1ccc(N2C(=O)CSC23C(=O)N(Cc2cccc(C(F)(F)F)c2)c2ccccc23)cc1` (centres undefined)?
KB-3-1 cytotox: inactive; KB-V1 cytotox: inconclusive; PINK1 expr mod: inactive; ALOX12 inh: inactive

What do the screens show for `CCCCn1nc(NC(=O)CC(C)C)c2cc3cc(OC)ccc3nc21`?
SW480 rereplic: 11.6µM; KB-3-1 cytotox: inactive; KB-V1 cytotox: inactive; MCF10A rerep: 14.6µM; PINK1 expr mod: inactive; ALOX12 inh: inactive
